DT40 TDP1 no CPT: qHTS for Inhibitors of human tyrosyl-DNA phosphodiesterase 1 (TDP1): qHTS in cells in absence of CPT. Potency, µM (series often up to 46.2 µM), usual class: inhibitors. DT40 Tdp1-/- hTDP1 cells, no CPT, ATP luminescence, 48 h. 420,000 tested, 15% active; note: nearly all actives have a fitted effect of over 55% in size
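Readout: luminescence from CellTiter-Glo after 30 min in the dark at RT. Cells: DT40 Tdp1-/- with stable hTDP1, 400/well. Exposure: compounds alone, ≥48 hr, 37 °C.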
HepG2 viability: qHTS for Inhibitors of TGF-b: Cytotox Counterscreen | 410,000 tested, 0.76% active | HepG2 CAGA-GFP viability, ATP luminescence, 18 h | Potency, µM (highest dose often 46.1 µM), usual class: cytotoxic
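CellTiter-Glo luminescence gave cytotoxicity after 18 hours at 37 degrees C. The cells were HepG2 CAGA-GFP in 1% FBS DMEM, stimulated with 500 pg/mL TGF-beta after compound addition. %Activity was normalised to no-cell wells (complete cell-killing) and DMSO (no toxicity), and curves were fitted and classified.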
IL1B secr inh: qHTS for Inhibitors of Inflammasome Signaling: IL-1-beta AlphaLISA Primary Screen; THP-1 LPS/ATP IL-1B secretion, AlphaLISA, 16 h; hits give low values; activity change, % at 57.5 µM; 360,000 tested, 4.7% active; AID 743279, 2014; in the data active = activity change below about -50%; inconclusive = mostly about -30% to -49%
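Secreted IL-1B measured by AlphaLISA bead assay after 16 h compound exposure of THP-1 cells; compounds (final up to 57.5 uM) added 1 h before LPS (250 ng/mL) and ATP (1.25 mM) stimulation; lower signal means less secretion.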
ASM inhibitor: Inhibitors of Secretory Acid Sphingomyelinase (S-ASM): qHTS; AID 504937, 2011; 340,000 tested, 0.006% active; placental ASM, HMU-PC fluorogenic substrate, 60 min; Sphingomyelin phosphodiesterase (Homo sapiens), P17405; Potency, µM (top dose mostly 57.5 µM), hits mostly inhibitors
Target sequence (P17405 47-631 limits assumed): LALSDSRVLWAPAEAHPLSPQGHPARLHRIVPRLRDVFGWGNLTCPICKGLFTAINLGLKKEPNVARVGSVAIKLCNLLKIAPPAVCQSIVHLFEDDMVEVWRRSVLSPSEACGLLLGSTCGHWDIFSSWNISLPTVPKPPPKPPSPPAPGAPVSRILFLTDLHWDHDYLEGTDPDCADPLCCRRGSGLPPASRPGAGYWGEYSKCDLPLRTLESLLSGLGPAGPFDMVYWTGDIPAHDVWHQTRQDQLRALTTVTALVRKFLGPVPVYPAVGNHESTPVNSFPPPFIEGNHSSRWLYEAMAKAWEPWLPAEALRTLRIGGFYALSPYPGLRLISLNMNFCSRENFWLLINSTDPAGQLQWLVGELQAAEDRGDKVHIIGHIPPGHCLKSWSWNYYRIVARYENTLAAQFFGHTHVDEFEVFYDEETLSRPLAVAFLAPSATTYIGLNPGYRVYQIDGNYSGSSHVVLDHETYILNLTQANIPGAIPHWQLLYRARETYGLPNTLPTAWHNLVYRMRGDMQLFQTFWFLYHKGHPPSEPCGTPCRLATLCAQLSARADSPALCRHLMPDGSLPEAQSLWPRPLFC
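Human placenta-derived ASM preincubated with compound 10 min at room temperature, then reacted with 9 uM (final) fluorogenic HMU-PC substrate for 60 min at 37 C. Stop solution raises pH to 10; fluorescence read at Ex 386/Em 447 nm.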
TGFb inhibitor: qHTS for Inhibitors of TGF-b; 410,000 tested, 1.2% active; HepG2 CAGA-GFP TGF-b/SMAD3 reporter, GFP fluorescence, 18 h; TGF-beta stimulated, 500 pg/mL final; Potency, µM (titrated, usually from 46.1 µM), usual class: inhibitors; note: nearly all actives have a fitted effect of over 65% in size
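HEPG2 CAGA-GFP cells (1000/well, DMEM with 1% FBS) were pre-incubated 2 h at 37 degrees C, given compound by pin tool, then stimulated with TGF-beta at 500 pg/mL final for 18 h before per-cell GFP fluorescence imaging.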
DT40 TDP1 CPT: qHTS for Inhibitors of human tyrosyl-DNA phosphodiesterase 1 (TDP1): qHTS in cells in presence of CPT | 420,000 tested, 12% active | Potency, µM (doses to about 46.2 µM), hits mostly inhibitors | chicken DT40 Tdp1-/-;hTDP1 cells + 20 nM CPT, ATP luminescence, 48 h; note: nearly all actives have a fitted effect of over 55% in size
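Chicken DT40 Tdp1-/- cells complemented with human TDP1, 400 cells/well, exposed to compounds plus 20 nM camptothecin for at least 48 h at 37 C; viability read as ATP content by CellTiter-Glo luminescence.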
Of the large screens only hits and unclear results are named; the others gave an inactive call. The list is not random: actives were taken first. Their share in the collection is about 19%. Unless noted, calls come from the whole dose curve; as a rule, active = well fitted curve in the direction sought with a large enough effect; inconclusive = small, poorly fitted or top-dose-only effect, or another doubt; inactive = no such curve, though single readings can be large; an effect the other way counts as inactive or inconclusive.

Cc1ccc(C)c(OCC(O)CN2CCC(CN3C(=O)c4cccc5cccc(c45)C3=O)CC2)c1 (stereo not given)	DT40 TDP1 no CPT 5.8µM, IL1B secr inh -97, TGFb inhibitor inconclusive, DT40 TDP1 CPT 5.2µM
CCN(CC)CCCN=Cc1c(O)n(-c2cccc(C)c2)c(=O)c2ccccc12	DT40 TDP1 CPT inconclusive
Cc1ccc(OCCN2C(=O)C(=O)c3cc(C)ccc32)cc1	DT40 TDP1 no CPT inconclusive, DT40 TDP1 CPT 0.92µM
CCNC(=O)Nc1nc2ccccc2s1	none
O=C(CCC(=O)c1ccc(Br)cc1)Nc1ccc(F)cc1	none
Nn1c(SCc2ccc(Br)cc2)nnc1-c1cccnc1	none
O=C(CN1CCOCC1)Nc1nc2ccc([N+](=O)[O-])cc2s1	none
Cc1ccc(S(=O)(=O)c2nnn(CC(=O)Nc3ccccc3C)c2N)cc1C	DT40 TDP1 no CPT 15µM, DT40 TDP1 CPT inconclusive (no result: IL1B secr inh, ASM inhibitor)
O=C(Nc1ccc(F)cc1)C(c1cc2ccccc2o1)N1CCN(c2ccncc2)CC1 (stereo not given)	DT40 TDP1 no CPT 23µM, IL1B secr inh inconclusive, DT40 TDP1 CPT 21µM (no result: HepG2 viability, ASM inhibitor, TGFb inhibitor)
CCCCN(CC)CCCNC(=O)Cn1ncc2c3ccccc3n(Cc3ccc(F)cc3)c2c1=O	DT40 TDP1 CPT inconclusive (no result: IL1B secr inh, ASM inhibitor)
CCOC(=O)CC(=O)CSc1nc2c(sc(=S)n2-c2ccc(C)c(C)c2)c(=O)[nH]1	none
Cc1ccc(C(=O)COC(=O)[C@@H](NC(=O)c2ccco2)C(C)C)s1	none
CCCC[C@@H]1CNCCN1CCc1cc(C(F)(F)F)cc(C(F)(F)F)c1	DT40 TDP1 no CPT 21µM, IL1B secr inh -61, TGFb inhibitor inconclusive, DT40 TDP1 CPT inconclusive
CCCNC(=O)c1cc2c(c(-c3cccc(-c4ccc(F)cc4)c3)n1)[C@H](CCO)N(S(=O)C(C)(C)C)C2 (stereo not given in full)	DT40 TDP1 no CPT 23.1µM, IL1B secr inh inconclusive, TGFb inhibitor inconclusive, DT40 TDP1 CPT inconclusive (no result: ASM inhibitor)
Cc1cccc(Cn2c(COc3ccccc3)nc3ccccc32)c1	TGFb inhibitor inconclusive (no result: DT40 TDP1 no CPT, IL1B secr inh, ASM inhibitor, DT40 TDP1 CPT)
Cc1nn(CC(=O)NNC(=O)c2ccc(Br)cc2)c(C)c1[N+](=O)[O-]	none
N=C1C(c2nc(-c3ccc(F)cc3)cs2)=C(O)CN1Cc1ccc(Cl)cc1	none
O=C(CSc1ccccc1)Nc1ccc(-c2nc3ccccc3[nH]2)cc1	DT40 TDP1 no CPT 10µM, HepG2 viability 16µM, TGFb inhibitor inconclusive, DT40 TDP1 CPT 23µM
COc1ccc(/C=C2\SC(=S)N(CCC(=O)NC3C=CS(=O)(=O)C3)C2=O)cc1 (stereo not given)	IL1B secr inh inconclusive
O=C(C[C@H]1C[C@H](C(=O)N2CCOCC2)[C@@]2(CCC3CCCC3)c3[nH]c4cc(-c5ccco5)ccc4c3CCN2C1=O)NCc1cccc(C(F)(F)F)c1	DT40 TDP1 no CPT inconclusive, IL1B secr inh -53, TGFb inhibitor inconclusive, DT40 TDP1 CPT 16µM
O=C(N1CCN(c2cccc(Cl)c2)CC1)C1(c2cccs2)CCOCC1	DT40 TDP1 no CPT 20.6µM, IL1B secr inh inconclusive, DT40 TDP1 CPT 23.1µM
O=C(Nc1ccc(Nc2ccccc2)cc1)c1ccccc1F	DT40 TDP1 no CPT inconclusive, IL1B secr inh -97.3, DT40 TDP1 CPT inconclusive
CC(C)c1ccc(NC(=O)CSc2nc(=O)n(Cc3cccnc3)c3c2CCC3)cc1	DT40 TDP1 no CPT 25.9µM, TGFb inhibitor 11.2µM, DT40 TDP1 CPT inconclusive (no result: IL1B secr inh, ASM inhibitor)
CC(Nc1nc(N2CCNCC2)nc2ccccc12)c1ccccc1 (stereo not given)	DT40 TDP1 no CPT 5.2µM, IL1B secr inh -104, TGFb inhibitor inconclusive, DT40 TDP1 CPT 4.1µM

High-throughput results: PubChem BioAssay, National Center for Advancing Translational Sciences (NCATS)
